The supplement of paper PMC13172266
Structures can show the parent of a compound that is named as a salt.

Columns and labels:
Assay in all cases: cell proliferation relative to vehicle (% of vehicle); higher = less growth inhibition
Conditions in all cases: 72 h
[1] = system: U2932 TK216-resistant clone 2
Outline: (§1)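 Parental U2932 cells (ABC-DLBCL) and two clones made resistant to an ETS-targeting agent by almost a year of repeated exposure were treated for 72 h with 348 targeted inhibitors at 500 nM or 50 nM. MTT was then applied for 4 h, the reaction was stopped with 25% SDS, and absorbance was measured on a Cytation 3. Values express proliferation as percent of proliferating cells compared with DMSO vehicle.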

[2] = system: U2932 TK216-resistant clone 3
Outline: as §1

U2932 parental = system: U2932 parental
Outline: as §1

| SMILES | cell proliferation ([1]; 50 nM) | cell proliferation ([1]; 500 nM) | cell proliferation ([2]; 50 nM) | cell proliferation ([2]; 500 nM) | cell proliferation (U2932 parental; 50 nM) | cell proliferation (U2932 parental; 500 nM) |
| --- | --- | --- | --- | --- | --- | --- |
| CO[C@@]12[C@H](COC(N)=O)C3=C(C(=O)C(C)=C(N)C3=O)N1C[C@@H]1N[C@@H]12 [Mitomycin C] | 94.8 | 13.8 | 96.6 | 26.4 | 91.3 | 35.8 |
| NC(=O)c1cccc2cn(-c3ccc([C@@H]4CCCNC4)cc3)nc12 [MK-4827(Niraparib) tosylate] | 103 | 91.7 | 109 | 103 | 92.5 | 97.1 |
| CC1(C)CCC(CN2CCN(c3ccc(C(=O)NS(=O)(=O)c4ccc(NCC5CCOCC5)c([N+](=O)[O-])c4)c(Oc4cnc5[nH]ccc5c4)c3)CC2)=C(c2ccc(Cl)cc2)C1 | 74.5 | 29.9 | 84.4 | 35.1 | 90.7 | 66.9 |
| O=C(/C=C/c1cccc(S(=O)(=O)Nc2ccccc2)c1)NO [Belinostat (PXD101)] | 104 | 48.6 | 98.1 | 67.6 | 90.1 | 41.8 |
| NC(=O)NO [Hydroxyurea] | 103 | 94.7 | 102 | 103 | 92.2 | 97.8 |
| Cn1cc(/C=C2\C(=O)Nc3cccnc32)c2ccccc21 | 102 | 105 | 106 | 105 | 97.2 | 90 |
| COc1ccc(-c2ccc3ncc4c(c3c2)n(-c2ccc(N3CCNCC3)c(C(F)(F)F)c2)c(=O)n4C)cn1 | 15.8 | -0.777 | 30.9 | 0.399 | 19.7 | 1.95 |
| CC(C)NCCCn1c(Sc2cc3c(cc2I)OCO3)nc2c(N)ncnc21 | 113 | 6.42 | 105 | 31.6 | 112 | 6.73 |
| N#Cc1c(Oc2ccc(F)c(NC(=O)Cc3cccc(C(F)(F)F)c3)c2)ccc2nc(NC(=O)C3CC3)sc12 | 104 | 92.8 | 107 | 103 | 95.9 | 98.6 |
| CN(C)CC[C@H](CSc1ccccc1)Nc1ccc(S(=O)(=O)NC(=O)c2ccc(N3CCN(Cc4ccccc4-c4ccc(Cl)cc4)CC3)cc2)cc1[N+](=O)[O-] | 89.5 | 39.6 | 96.6 | 37.4 | 92 | 61.2 |
| COc1ccc(S(=O)(=O)N(CCO)c2ccccc2CN(C)C/C=C/c2ccc(Cl)cc2)cc1 [KN-93 Phosphate] | 103 | 90.8 | 105 | 90.1 | 102 | 89.6 |
| CCc1nc(-c2cccc(C)c2)c(-c2ccnc(NC(=O)c3ccccc3)c2)s1 | 103 | 97.7 | 98.4 | 103 | 104 | 101 |
| O=C(NOC[C@H](O)CO)c1ccc(F)c(F)c1Nc1ccc(I)cc1F | 101 | 101 | 96.6 | 96 | 92.3 | 91.5 |
| COc1cc([C@@H]2c3cc4c(cc3[C@@H](O[C@@H]3O[C@@H]5CO[C@@H](C)O[C@H]5[C@H](O)[C@H]3O)[C@H]3COC(=O)[C@H]23)OCO4)cc(OC)c1O [Etoposide] | 95.7 | 53.8 | 99.3 | 74.9 | 93.3 | 68.8 |
| Clc1ccc(Nc2nnc(Cc3ccncc3)c3ccccc23)cc1 [Vatalanib (PTK787) 2HCl] | 109 | 99.8 | 108 | 113 | 93.1 | 102 |
| CN(C)Cc1c(C(=O)NCCOc2ccc(C(=O)NO)cc2)oc2ccccc12 | 99.6 | 40.3 | 91.6 | 47.6 | 81.5 | 32.6 |
| CCCS(=O)(=O)Nc1ccc(F)c(C(=O)c2c[nH]c3ncc(-c4ccc(Cl)cc4)cc23)c1F [Vemurafenib (PLX4032, RG7204)] | 106 | 110 | 101 | 108 | 101 | 100 |
| CN1CCN(CCOc2cc(OC3CCOCC3)c3c(Nc4c(Cl)ccc5c4OCO5)ncnc3c2)CC1 [Saracatinib (AZD0530)] | 103 | 97.1 | 99.6 | 101 | 94.1 | 98.9 |
| CCn1c2ccccc2c2cc(Nc3ccnc(NCCCN4CCOCC4)n3)ccc21 | 85.4 | 91 | 74.8 | 88.1 | 83.6 | 91.7 |
| C[C@@H](Nc1cc(F)cc(F)c1)c1cc(C(=O)N(C)C)cc2c(=O)cc(N3CCOCC3)oc12 | 111 | 83.1 | 99.4 | 84.5 | 99.9 | 90.3 |
| CN(NC(=O)CC(=O)NN(C)C(=S)c1ccccc1)C(=S)c1ccccc1 [Elesclomol (STA-4783)] | 0.164 | -0.212 | -0.901 | -3.67 | 0.103 | -1.37 |
| Nc1ncn([C@H]2C[C@H](O)[C@@H](CO)O2)c(=O)n1 [Decitabine] | 72.5 | 59.1 | 92.9 | 78.3 | 85.1 | 73.1 |
| NC1(c2ccc(-c3nc4ccn5c(=O)[nH]nc5c4cc3-c3ccccc3)cc2)CCC1 | 101 | 70.1 | 97.5 | 74.9 | 96.8 | 68.4 |
| Oc1ccc(/C=C/c2cc(O)cc(O)c2)cc1 [Resveratrol] | 102 | 111 | 102 | 106 | 103 | 101 |
